pPAFAH FP inh = inhibitors of human plasma PAF acetylhydrolase (pPAFAH). recombinant pPAFAH, FP-rhodamine probe fluorescence polarization. inhibition, % at 3.39 µM. actives 1.5% (n = 330,000);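 active = inhibition above the mean inhibition across the screen plus 3 SD, cut at about 25% in these data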;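 also: inhibitors block binding of the rhodamine activity-based probe so polarization drops; 0% = enzyme with DMSO and 100% = wells lacking pPAFAH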
PAFAH2 FP inh = PAFAH2 (human) inhibition; Q99487; actives 0.99% (n = 340,000); AID 492956; recombinant PAFAH2, FP-rhodamine activity probe, fluorescence polarization; inhibition, % at 3.39 µM;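 active = inhibition above the mean over all tested compounds plus 3 SD, cut at about 30% in these data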;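 also: inhibitors block probe labeling of enzyme so polarization drops; 0% = enzyme with DMSO and 100% = wells lacking PAFAH2 protein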
PAFAH1B2 inh = inhibitors of human PAFAH1B2. P68402. recombinant PAFAH1B2, FP-rhodamine activity probe, fluorescence polarization. inhibition, % at 3.39 µM. actives 1.2% (n = 340,000);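 active = inhibition above the mean of all tested compounds plus 3 SD, cut at about 24% in these data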;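 also: 0% = enzyme with DMSO and 100% = wells lacking PAFAH1B2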
Rin1 Abl inh = blocks binding of human Rin1 to Abl. TR-FRET Rin1/Abl binding, biochemical. inhibition, % at 7.35 µM. actives 0.4% (n = 360,000); in the data active = inhibition above about 5%, passing the limit was not always enough
PAFAH1B3 FP inh = inhibitors of human PAFAH1B3 | recombinant PAFAH1B3, FP-rhodamine probe, fluorescence polarization | actives 0.28% (n = 340,000) | Q15102 | inhibition, % at 3.39 µM;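 active = inhibition above the screen-wide average of all tested compounds plus 3 SD, cut at about 25% in these data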;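 also: 0% = enzyme with DMSO only and 100% = wells lacking PAFAH1B3 protein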
E coli Lon inh = inhibitors of E. coli Lon protease. P0A9M0. purified E. coli Lon protease, fluorescence polarization. inhibition, % at 7.94 µM. actives 0.42% (n = 360,000). AID 602123; in the data active = inhibition above about 13%, passing the limit was not always enough;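 also: 0% = enzyme with probe and DMSO and 100% = no enzyme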
Starred values were filed as active, the others as inactive; / = no result shown. The list is not random: actives were taken first. Their share in the collection is about 3.1%.

SMILES	pPAFAH FP inh	PAFAH2 FP inh	PAFAH1B2 inh	Rin1 Abl inh	PAFAH1B3 FP inh	E coli Lon inh
Cc1cccc(N2C(S)=C(C#N)C(=O)NC2c2ccco2)c1 (stereo unspecified)	6	11	3	2	6	4
CCCCCC(=O)Nc1cc(S(=O)(=O)O)cc2cc(S(=O)(=O)O)cc(O)c12	/	57*	17	10	35*	-5
CN(CC(=O)NC(=O)NC1CCCCC1)CC(=O)Nc1ccc(Cl)cc1	4	1	24*	7	2	-1
O=C(O)c1cccc(Cn2c(Cl)c(/C=N/NC(=O)c3cc4ccccc4cc3O)sc2=O)c1	33*	29	20	0	17	-5
Cc1ccc(S(=O)(=O)NC(CC(C)C)C(=O)Nc2ccncc2)cc1 (stereo unspecified)	2	7	25*	1	-4	-9
CCN1CCN(CCNC(=O)c2ccc(/C=C3\Sc4ccccc4N(Cc4ccccc4F)C3=O)cc2)CC1	25*	0	2	-6	5	14
O=C(NNC(=O)C1CCN(S(=O)(=O)c2ccc(Cl)cc2)CC1)c1ccccc1	-1	8	34*	0	-3	3
COc1ccc2oc(C(=O)OCC(=O)Nc3ccc(NC(C)=O)cc3)c(C)c2c1	-11	-37	-13	0	-30	-1
Cc1cccc(N2CCN(C(=O)n3ccnc3)CC2)c1C	33*	7	-1	4	14	-7
CN(C(=O)COC(=O)C12CC3CC(CC(Cl)(C3)C1)C2)C1(C#N)CCCCC1	-4	6	24*	1	5	-10
O=C(O)CC/C(=C/c1cccc(NC(=O)c2ccccc2Cl)c1)c1nc2ccccc2s1	/	-1	-1	0	2	4
CC1CCN(S(=O)(=O)c2ccc3c(c2)CCN3C(=O)CCC(=O)O)CC1	2	1	26*	-3	11	4
CCOC(=O)[C@]12CCCC=C1N(Cc1ccc(Cl)cc1Cl)C(=O)[C@H](CC(=O)NCC13CC4CC(CC(C4)C1)C3)C2	/	/	/	/	/	-8
CCOC(=O)c1cc(C)n(CCc2ccccc2)c1C	4	-7	1	1	-6	-3
CCN(CC)S(=O)(=O)c1cc(C(=O)OCC(=O)NC2CCCc3ccccc32)ccc1C (stereo unspecified)	27*	67*	1	-2	7	-7
Cc1ccc(CN2C(=O)CSC2c2ccccc2F)cc1 (stereo unspecified)	3	-1	9	1	5	-4
COc1ccccc1OCCSc1nc2ccccc2n1CC(=O)O	/	/	/	-5	/	-11
O=C(O)c1ccc([N+](=O)[O-])cc1-c1cc([N+](=O)[O-])ccc1C(=O)O	/	4	3	0	10	-14
COc1ccc(NC(=O)COC(=O)c2cc(OC)c(OC)c(OC)c2)c([N+](=O)[O-])c1	7	-1	5	-2	7	1
C#CCOCCOCCOCCNc1nc(N2CCN(C(=O)CCCCCCCCCCNC(=O)Cn3cc(CCCCCN)nn3)CC2)nc(N2CCN(C(=O)CCCCCCCCCCNC(=O)[C@H]([C@@H](C)CC)n3cc(CCCCN=C(N)N)nn3)CC2)n1	14	1	-1	15*	11	0
CN(C)Cc1ncccc1Oc1nc2cc(-c3cccc(Cl)c3)sc2c(=O)n1C	/	/	/	-1	/	4
Cc1ccc(S(=O)(=O)N2CCN(C(=O)c3ccccc3Cc3ccccc3)CC2)c(C)c1	4	-1	27*	2	-2	-4
O=C(Nc1ccccc1)c1nn(-c2cccc(C(F)(F)F)c2)ccc1=O	-3	-2	2	1	9	-6
O=C1C(=Cc2cn(-c3ccccc3)nc2-c2ccc(OCc3ccc(Cl)cc3)cc2)SC(=S)N1CCS(=O)(=O)O	/	/	/	-4	/	-45
Cc1cc([N+](=O)[O-])c2c(c1C)C1C=CCC1C(c1ccccn1)N2 (stereo unspecified)	28*	/	/	/	/	/
SMILES	pPAFAH FP inh	PAFAH2 FP inh	PAFAH1B2 inh	Rin1 Abl inh	PAFAH1B3 FP inh	E coli Lon inh
COc1ccccc1-c1cc(C(=O)Nc2sc3c(c2C#N)CCC(C)C3)c2ccccc2n1 (stereo unspecified)	-3	-17	1	-4	-2	8
COC(=O)c1cc(NC(=O)Cc2cccs2)cc(C(=O)OC)c1	26*	9	5	-1	11	-5
Cc1cc(C)cc(NC(=O)Nc2ccc(-n3ccc(C(F)(F)F)n3)cc2)c1	-24	2	49*	4	7	-2
CN(CC(=O)OCC(=O)NCc1ccccc1)S(=O)(=O)c1ccc(Cl)cc1	21	2	11	-4	-2	-14
CC(C)(C)NC(=O)COC(=O)c1ccc(Cl)nc1	6	2	-3	1	-1	-7
COc1ccccc1Cc1c(-c2ccc(F)cc2)nc2cc(C)c(Br)c(C)n12	/	/	/	/	/	-2
OCCSc1nnc(Nc2ccccc2)s1	25*	-7	1	-4	-1	10
O=c1ccc2cc3c([nH]c4ccc(Br)cc43)oc-2c1O	79*	52*	42*	37*	45*	-32
CCOc1ccc(NC(=O)CN(C)C(=O)CC(NC(=O)c2ccccc2)c2ccccc2)cc1OCC (stereo unspecified)	6	2	2	-3	3	0
CC(NC(=O)COC(=O)c1cc(NS(=O)(=O)c2ccc(Cl)c([N+](=O)[O-])c2)ccc1O)C1CC2CCC1C2 (stereo unspecified)	28*	25	22	-4	4	11
COC/C=C/C1=CC2=CC(=O)C(C)(OC(=O)c3cnc4ccccc4n3)C(=O)C2=CN1c1ccc(OC)cc1 (stereo unspecified)	19	14	4	3	7	-7
O=C(NCc1ccccc1)c1ccc2c(=O)n(CCCN3CCCC3=O)c(=S)[nH]c2c1	0	-6	2	3	7	-1
O=c1cc(-c2ccccc2Cl)oc2cccc(O)c12	8	-3	-2	2	0	0
CCOc1cc(CNCCc2ccc(S(N)(=O)=O)cc2)ccc1OCc1ccc(Cl)cc1	0	1	28*	1	3	-4
CCc1ccc2[nH]c(=O)c(C3C(C#N)=C(N)Oc4c3ccc3cccnc43)cc2c1 (stereo unspecified)	43*	5	4	10*	14	-3
C=CC[n+]1c(-c2ccc(Cl)cc2Cl)csc1Nc1ccc(NC(C)=O)cc1	25*	33*	8	-3	10	-2
O=C(NNc1c2ccccc2nc2ccccc12)c1ccc(O)cc1O	20	-4	6	-6	13	-7
CC1(C)CC(=O)c2sc(NS(=O)(=O)c3ccc(Br)cc3)nc2C1	-23	9	27*	0	6	-5
COc1ccc(OC)c(NC(=O)CSc2sc3c(O)cc(=O)[nH]c3c2C#N)c1	20	25	8	3	7	-8
c1coc(-c2cc3nc(NC4CCCCC4)ccn3n2)c1	/	/	/	-1	/	-12
COc1ccccc1NS(=O)(=O)c1ccc(C)c(C(=O)NC2CCN(Cc3ccccc3)CC2)c1	/	-7	1	2	0	-2
CCOc1ccc(NC(=O)CCSc2ccc(C)cc2)cc1	6	3	25*	-1	1	-4
Oc1ccc(N=C/C=C/c2ccc(Br)cc2)cc1-c1nc2ccccc2s1	53*	/	/	/	/	/
CCN(CC)S(=O)(=O)c1cc(C(=O)OCC(=O)Nc2c(F)cccc2F)ccc1F	32*	29	0	-3	7	2
Cc1cn(CC(=O)NCc2ccc(N(C)C)cc2)c(=O)[nH]c1=O	/	2	4	-5	-10	-3
Cc1cccc(C(=O)OCC(=O)NC2CCCCCCC2)c1	29*	92*	8	-2	6	1

Assay outcomes from PubChem.
